Assay results from the supplement of paper PMC11732987, “Enantioselective OTUD7B fragment discovery through chemoproteomics screening and high-throughput optimisation” (Communications Chemistry, 2025).

What was measured:
Assay in all cases: log2 ratio of Biotin-Ahx-Ub-VS probe labelling (fragment/DMSO); higher = less target engagement (more negative = stronger competition), active = hit call of the paper (q ≤ 0.05, log2 ratio ≤ -1)
Conditions in all cases: compound concentration: 200 uM; treatment time: 3 h
[1] = target: T1, USP42 (UniProt Q9H9J4)
T1 sequence (whole entry): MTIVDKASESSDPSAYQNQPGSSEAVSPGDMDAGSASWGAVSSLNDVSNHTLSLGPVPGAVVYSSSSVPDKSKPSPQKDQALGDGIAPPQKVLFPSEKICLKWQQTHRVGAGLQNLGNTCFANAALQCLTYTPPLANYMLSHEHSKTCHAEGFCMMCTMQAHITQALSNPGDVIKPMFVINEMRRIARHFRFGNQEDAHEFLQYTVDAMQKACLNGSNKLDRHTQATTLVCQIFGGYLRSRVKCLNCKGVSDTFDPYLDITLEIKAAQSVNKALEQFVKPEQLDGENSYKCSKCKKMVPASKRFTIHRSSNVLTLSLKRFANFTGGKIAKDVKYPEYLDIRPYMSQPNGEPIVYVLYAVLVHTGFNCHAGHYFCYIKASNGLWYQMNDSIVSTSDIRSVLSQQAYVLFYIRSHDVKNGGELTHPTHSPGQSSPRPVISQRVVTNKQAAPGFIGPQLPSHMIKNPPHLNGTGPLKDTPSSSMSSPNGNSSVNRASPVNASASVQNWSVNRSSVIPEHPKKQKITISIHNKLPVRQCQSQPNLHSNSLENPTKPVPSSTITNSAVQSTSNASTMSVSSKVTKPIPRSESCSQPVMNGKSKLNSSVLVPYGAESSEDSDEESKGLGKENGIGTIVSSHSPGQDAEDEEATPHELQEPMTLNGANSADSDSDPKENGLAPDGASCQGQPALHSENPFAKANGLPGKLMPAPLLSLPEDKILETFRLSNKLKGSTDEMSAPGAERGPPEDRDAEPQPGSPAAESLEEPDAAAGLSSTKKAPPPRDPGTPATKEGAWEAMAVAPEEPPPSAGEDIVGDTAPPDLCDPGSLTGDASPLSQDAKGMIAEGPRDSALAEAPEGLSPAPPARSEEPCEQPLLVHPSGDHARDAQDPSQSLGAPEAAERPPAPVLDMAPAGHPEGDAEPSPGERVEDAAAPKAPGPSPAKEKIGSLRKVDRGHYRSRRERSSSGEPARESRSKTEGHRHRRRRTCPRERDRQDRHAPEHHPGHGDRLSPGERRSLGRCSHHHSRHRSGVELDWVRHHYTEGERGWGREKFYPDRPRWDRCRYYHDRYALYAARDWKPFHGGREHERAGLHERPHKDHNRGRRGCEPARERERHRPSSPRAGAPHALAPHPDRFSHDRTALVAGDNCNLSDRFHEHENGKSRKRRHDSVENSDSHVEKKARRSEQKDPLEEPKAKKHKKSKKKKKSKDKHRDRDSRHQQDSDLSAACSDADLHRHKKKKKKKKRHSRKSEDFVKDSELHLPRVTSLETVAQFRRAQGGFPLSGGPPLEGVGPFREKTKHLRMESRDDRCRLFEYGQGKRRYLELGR
Summary of the method: (§1)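 HEK293T lysate in Tris/CHAPS/IGEPAL buffer with protease inhibitors (495 µg per sample) was given fragment at 200 µM or vehicle for 3 h, in triplicate. It then received Biotin-Ahx-Ub-VS at 0.5 µM final for 1 h. Labelled DUBs were NeutrAvidin-enriched, digested with LysC and trypsin, and run by diaPASEF LC-MS/MS. Values are average log2 fragment/vehicle ratios by unpaired t-test on global-median-normalised Spectronaut quantities of proteins with ≥2 unique peptides.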

[2] = target: USP46 (UniProt P62068)
USP46, sequence (P62068 whole entry): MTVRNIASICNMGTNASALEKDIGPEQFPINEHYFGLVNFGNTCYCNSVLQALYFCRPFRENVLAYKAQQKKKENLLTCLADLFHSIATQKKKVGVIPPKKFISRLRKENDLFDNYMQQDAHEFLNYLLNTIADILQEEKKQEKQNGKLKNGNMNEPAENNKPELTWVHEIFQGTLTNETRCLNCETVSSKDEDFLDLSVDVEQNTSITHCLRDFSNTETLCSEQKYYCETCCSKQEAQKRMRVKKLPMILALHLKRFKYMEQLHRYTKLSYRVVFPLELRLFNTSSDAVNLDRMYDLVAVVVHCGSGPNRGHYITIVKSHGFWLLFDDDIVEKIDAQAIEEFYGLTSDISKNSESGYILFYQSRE
Summary of the method: as §1

[3] = target: T2, USP47 (UniProt Q96K76)
T2 sequence (whole entry): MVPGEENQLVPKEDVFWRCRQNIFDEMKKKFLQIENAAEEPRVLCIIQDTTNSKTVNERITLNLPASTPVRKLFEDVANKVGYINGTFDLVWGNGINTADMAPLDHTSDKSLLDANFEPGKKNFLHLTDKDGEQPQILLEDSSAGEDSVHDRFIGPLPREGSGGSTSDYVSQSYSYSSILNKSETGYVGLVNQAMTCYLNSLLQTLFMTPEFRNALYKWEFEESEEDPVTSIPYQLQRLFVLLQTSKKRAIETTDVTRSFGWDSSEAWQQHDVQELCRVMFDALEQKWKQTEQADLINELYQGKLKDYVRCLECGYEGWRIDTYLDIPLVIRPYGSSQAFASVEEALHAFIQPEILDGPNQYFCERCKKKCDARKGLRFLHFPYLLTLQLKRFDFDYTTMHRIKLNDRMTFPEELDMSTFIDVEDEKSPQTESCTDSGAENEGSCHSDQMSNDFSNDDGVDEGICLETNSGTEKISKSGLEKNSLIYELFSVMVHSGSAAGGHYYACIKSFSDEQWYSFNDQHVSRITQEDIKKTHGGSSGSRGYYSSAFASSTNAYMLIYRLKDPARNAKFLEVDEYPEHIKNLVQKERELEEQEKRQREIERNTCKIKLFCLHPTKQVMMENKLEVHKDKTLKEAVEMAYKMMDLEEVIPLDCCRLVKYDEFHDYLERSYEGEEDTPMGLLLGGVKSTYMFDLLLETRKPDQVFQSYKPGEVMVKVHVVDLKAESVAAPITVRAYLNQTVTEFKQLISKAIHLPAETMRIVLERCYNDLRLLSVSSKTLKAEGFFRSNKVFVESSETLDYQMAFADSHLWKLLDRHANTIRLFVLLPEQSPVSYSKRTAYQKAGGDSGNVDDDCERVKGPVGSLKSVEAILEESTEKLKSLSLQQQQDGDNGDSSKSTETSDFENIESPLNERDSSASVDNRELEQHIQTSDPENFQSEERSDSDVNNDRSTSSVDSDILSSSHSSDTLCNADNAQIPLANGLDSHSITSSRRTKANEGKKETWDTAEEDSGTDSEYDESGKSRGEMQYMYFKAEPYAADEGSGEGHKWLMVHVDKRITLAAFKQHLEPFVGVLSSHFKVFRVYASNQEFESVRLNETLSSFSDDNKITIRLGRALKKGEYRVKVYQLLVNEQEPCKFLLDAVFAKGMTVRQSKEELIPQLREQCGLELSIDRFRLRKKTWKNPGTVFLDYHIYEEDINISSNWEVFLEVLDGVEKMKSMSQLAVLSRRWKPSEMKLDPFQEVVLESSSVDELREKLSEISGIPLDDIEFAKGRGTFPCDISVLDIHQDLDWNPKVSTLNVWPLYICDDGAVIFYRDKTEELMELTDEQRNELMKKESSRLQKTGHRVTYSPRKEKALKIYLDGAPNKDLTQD
Summary of the method: as §1

[4] = target: T3, USP48 (UniProt Q86UV5)
T3 sequence (whole entry): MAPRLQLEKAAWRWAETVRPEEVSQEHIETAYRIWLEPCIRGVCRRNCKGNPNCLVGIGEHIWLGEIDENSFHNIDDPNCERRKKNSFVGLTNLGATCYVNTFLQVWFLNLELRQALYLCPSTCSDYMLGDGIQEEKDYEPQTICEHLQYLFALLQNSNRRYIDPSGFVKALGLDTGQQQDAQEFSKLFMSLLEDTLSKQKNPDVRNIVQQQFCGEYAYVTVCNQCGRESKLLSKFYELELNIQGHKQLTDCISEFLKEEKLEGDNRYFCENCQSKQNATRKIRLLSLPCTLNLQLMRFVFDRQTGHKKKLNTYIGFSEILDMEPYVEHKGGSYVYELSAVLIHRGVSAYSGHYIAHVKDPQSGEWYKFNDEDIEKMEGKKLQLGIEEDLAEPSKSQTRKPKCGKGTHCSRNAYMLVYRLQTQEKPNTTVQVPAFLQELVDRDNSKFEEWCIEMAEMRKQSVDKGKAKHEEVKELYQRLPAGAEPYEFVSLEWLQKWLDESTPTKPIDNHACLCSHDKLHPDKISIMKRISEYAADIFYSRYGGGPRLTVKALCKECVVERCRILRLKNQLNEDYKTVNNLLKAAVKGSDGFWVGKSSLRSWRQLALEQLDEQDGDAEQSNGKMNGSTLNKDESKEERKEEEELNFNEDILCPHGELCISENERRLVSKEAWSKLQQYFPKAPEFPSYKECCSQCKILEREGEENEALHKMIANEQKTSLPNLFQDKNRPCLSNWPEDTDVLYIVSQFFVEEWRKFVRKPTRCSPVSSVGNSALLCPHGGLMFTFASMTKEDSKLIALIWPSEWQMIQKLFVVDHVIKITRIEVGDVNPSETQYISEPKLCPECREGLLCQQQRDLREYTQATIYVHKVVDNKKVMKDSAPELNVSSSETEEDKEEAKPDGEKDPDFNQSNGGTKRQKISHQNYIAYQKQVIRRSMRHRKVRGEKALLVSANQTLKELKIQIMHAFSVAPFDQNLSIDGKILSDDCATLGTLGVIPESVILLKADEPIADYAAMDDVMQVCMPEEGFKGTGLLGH
Summary of the method: as §1

[5] = target: T4, USP5 (UniProt P45974)
T4 sequence (whole entry): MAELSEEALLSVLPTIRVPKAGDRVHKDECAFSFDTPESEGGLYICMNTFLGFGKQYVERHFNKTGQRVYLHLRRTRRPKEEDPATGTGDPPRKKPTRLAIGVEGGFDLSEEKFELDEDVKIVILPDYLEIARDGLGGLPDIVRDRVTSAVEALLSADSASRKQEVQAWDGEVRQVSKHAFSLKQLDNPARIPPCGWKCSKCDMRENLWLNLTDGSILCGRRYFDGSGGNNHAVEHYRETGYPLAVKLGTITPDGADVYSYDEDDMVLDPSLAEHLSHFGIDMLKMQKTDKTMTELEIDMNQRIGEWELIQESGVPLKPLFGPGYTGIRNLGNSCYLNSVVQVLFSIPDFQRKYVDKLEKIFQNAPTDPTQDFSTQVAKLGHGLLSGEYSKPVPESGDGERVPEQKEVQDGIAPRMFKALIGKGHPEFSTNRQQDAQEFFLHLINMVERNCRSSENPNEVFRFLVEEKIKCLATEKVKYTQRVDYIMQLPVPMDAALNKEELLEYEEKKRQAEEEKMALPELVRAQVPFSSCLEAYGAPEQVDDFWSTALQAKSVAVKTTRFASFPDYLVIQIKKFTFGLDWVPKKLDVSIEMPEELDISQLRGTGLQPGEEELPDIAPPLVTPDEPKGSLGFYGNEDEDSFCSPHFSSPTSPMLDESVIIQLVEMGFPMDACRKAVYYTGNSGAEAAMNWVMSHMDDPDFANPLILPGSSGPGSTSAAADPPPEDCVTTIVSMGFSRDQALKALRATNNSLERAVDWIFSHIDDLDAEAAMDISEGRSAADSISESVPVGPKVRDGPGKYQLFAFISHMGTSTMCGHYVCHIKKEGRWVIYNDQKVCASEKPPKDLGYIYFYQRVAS
Summary of the method: as §1

[6] = target: USP54 (UniProt Q70EL1)
Summary of the method: as §1

[7] = target: USP7 (UniProt Q93009)
USP7, sequence (Q93009 whole entry, looked up): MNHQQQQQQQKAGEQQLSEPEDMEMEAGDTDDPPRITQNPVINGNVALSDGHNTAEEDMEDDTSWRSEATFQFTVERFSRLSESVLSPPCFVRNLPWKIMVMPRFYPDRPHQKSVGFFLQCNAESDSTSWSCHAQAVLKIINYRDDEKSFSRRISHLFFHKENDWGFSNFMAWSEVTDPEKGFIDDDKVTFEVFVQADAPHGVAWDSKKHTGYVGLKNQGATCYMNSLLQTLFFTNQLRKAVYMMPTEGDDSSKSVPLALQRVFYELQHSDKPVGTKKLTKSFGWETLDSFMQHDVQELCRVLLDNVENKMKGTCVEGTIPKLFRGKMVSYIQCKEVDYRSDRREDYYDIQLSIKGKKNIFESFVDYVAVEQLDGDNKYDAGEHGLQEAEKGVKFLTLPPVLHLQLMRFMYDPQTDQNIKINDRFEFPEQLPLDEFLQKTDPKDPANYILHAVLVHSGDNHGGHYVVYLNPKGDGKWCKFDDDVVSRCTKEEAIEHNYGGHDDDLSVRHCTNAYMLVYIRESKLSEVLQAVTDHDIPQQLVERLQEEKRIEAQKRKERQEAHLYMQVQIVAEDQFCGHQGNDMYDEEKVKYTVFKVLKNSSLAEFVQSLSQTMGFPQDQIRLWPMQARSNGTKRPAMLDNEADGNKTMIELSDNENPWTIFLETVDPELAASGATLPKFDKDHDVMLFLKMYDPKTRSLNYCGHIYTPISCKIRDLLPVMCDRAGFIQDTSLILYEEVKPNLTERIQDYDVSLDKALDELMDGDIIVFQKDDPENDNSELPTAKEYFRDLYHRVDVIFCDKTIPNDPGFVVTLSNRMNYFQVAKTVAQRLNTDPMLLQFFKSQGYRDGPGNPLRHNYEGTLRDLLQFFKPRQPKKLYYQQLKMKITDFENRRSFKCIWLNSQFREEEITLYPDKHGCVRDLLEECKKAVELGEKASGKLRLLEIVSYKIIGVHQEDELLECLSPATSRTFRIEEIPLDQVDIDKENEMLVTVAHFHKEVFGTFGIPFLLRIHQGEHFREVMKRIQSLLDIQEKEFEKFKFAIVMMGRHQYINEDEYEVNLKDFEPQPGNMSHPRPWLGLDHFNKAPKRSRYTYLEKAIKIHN
Summary of the method: as §1

[8] = target: T5, USP8 (UniProt P40818)
T5 sequence (whole entry): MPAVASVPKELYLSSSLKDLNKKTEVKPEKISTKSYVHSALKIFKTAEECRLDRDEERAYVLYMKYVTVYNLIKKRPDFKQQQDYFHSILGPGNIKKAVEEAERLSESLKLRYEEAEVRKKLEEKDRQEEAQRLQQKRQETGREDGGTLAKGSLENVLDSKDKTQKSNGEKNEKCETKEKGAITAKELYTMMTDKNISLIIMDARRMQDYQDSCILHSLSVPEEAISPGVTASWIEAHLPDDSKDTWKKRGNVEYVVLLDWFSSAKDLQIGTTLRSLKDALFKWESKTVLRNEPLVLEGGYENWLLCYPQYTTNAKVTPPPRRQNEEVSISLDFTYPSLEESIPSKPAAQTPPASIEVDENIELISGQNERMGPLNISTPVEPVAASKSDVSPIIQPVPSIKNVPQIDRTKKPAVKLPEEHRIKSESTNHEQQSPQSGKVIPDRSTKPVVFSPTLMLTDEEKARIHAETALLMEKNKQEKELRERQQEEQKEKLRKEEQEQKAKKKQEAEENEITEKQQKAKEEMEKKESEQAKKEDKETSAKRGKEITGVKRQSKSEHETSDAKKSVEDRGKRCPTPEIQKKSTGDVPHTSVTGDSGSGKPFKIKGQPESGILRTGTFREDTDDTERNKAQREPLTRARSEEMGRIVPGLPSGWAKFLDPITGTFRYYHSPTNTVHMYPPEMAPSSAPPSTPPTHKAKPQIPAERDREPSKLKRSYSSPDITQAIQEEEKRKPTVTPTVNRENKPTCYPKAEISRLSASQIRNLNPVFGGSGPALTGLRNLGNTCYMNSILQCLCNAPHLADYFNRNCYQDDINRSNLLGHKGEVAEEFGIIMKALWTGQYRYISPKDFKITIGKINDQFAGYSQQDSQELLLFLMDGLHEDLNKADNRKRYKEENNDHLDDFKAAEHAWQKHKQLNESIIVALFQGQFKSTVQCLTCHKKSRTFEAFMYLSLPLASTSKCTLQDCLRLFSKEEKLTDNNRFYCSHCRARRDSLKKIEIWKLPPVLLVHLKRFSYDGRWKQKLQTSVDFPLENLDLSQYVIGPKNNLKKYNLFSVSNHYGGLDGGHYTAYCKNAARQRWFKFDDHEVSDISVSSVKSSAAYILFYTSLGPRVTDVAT
Summary of the method: as §1

[9] = target: USP9X (UniProt Q93008)
USP9X, sequence (Q93008 whole entry): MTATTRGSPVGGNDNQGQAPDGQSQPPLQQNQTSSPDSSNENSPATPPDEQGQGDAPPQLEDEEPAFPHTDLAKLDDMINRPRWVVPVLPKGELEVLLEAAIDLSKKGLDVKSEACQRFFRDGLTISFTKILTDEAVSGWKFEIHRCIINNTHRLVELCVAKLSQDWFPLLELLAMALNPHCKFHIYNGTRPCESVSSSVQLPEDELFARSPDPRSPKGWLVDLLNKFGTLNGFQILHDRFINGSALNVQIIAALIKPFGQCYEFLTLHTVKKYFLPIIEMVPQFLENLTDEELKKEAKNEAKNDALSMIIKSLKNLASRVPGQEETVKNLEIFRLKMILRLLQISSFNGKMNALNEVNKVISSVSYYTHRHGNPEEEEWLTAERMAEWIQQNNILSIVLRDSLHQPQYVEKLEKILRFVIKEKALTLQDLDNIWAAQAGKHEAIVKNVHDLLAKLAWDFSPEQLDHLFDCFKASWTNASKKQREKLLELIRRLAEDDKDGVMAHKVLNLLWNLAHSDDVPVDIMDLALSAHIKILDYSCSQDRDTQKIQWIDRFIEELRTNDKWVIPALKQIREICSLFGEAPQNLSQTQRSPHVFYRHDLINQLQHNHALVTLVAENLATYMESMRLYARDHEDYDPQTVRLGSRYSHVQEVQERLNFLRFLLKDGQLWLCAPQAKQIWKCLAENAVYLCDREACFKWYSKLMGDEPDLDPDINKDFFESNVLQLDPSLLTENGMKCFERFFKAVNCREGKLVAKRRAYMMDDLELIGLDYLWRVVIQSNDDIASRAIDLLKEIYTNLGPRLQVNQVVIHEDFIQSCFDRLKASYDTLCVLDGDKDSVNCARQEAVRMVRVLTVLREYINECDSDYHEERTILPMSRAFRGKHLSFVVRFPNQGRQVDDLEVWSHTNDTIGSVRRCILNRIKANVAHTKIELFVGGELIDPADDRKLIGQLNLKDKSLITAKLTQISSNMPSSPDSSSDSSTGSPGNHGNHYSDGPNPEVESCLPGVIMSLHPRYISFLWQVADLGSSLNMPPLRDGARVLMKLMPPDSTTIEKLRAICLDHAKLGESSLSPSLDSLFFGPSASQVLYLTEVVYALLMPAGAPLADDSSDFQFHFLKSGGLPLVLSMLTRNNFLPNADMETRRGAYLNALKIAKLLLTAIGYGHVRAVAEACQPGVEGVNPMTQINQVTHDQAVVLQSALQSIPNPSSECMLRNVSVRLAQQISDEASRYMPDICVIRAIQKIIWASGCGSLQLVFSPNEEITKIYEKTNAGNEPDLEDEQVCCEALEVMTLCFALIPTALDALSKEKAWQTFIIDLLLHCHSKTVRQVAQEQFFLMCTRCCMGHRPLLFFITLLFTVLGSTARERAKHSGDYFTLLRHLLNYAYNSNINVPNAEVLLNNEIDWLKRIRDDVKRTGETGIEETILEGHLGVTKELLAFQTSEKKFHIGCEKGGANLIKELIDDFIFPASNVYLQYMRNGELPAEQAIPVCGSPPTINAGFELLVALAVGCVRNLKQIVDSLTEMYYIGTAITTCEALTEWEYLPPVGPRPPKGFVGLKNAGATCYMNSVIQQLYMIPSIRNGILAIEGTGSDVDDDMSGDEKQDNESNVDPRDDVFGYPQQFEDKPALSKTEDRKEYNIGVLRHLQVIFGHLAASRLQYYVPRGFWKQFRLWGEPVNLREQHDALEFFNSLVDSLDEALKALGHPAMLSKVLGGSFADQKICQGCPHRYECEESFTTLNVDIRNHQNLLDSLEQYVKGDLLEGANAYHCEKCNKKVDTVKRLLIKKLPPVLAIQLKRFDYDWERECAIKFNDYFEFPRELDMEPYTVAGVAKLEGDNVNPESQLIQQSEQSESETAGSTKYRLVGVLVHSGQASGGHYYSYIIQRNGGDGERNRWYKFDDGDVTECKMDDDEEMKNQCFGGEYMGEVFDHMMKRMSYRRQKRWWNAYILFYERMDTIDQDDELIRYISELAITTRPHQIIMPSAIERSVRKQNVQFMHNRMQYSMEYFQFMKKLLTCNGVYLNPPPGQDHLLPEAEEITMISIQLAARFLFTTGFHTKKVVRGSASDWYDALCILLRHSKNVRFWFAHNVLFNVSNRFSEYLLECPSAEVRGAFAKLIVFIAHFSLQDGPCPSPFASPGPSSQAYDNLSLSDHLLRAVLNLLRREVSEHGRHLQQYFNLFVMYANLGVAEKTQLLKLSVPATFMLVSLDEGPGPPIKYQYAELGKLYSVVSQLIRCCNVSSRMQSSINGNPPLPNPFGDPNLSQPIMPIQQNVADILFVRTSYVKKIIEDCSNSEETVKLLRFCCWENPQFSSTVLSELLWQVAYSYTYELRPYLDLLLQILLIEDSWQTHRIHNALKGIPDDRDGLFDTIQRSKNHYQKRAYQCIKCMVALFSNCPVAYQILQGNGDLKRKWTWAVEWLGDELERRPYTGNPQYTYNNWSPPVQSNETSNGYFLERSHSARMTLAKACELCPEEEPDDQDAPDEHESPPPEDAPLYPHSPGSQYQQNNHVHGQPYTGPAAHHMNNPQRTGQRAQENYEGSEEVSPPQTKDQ
Summary of the method: as §1

[10] = target: UniProt O00487
UniProt O00487, sequence (O00487 whole entry): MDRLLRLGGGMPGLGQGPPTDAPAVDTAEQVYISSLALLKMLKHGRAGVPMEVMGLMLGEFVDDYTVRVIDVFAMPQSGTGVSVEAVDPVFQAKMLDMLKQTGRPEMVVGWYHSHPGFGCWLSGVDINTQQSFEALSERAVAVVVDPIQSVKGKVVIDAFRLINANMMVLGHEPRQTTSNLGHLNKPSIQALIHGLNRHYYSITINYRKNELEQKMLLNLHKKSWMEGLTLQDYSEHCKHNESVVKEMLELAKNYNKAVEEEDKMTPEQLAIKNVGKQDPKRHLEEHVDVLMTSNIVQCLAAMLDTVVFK
Summary of the method: as §1

Measured: log2 ratio of Biotin-Ahx-Ub-VS probe labelling

CS(=O)(=O)c1ccc(CNC(=O)CCl)cc1
inactive: [1] 0.283 | [2] -0.122 | [3] -0.0551 | [4] -0.0444 | [5] -0.111 | [6] 0.392 | [7] -0.145 | [8] -0.0148 | [9] -0.103 | [10] -0.101
